Anthrax LF prot = Bacillus anthracis LF protease inhibitors, primary screen, biochemical, multiplex microsphere, MLPCN library; Lethal factor (Bacillus anthracis), P15917; multiplex microsphere protease cleavage assay; inhibition, % at 10 µM; hit rate 0.12% among 360,000; AID 588501, 2011; further: plate controls were buffer without enzyme for full effect and enzyme alone for no effect
Target sequence (P15917 whole entry, looked up): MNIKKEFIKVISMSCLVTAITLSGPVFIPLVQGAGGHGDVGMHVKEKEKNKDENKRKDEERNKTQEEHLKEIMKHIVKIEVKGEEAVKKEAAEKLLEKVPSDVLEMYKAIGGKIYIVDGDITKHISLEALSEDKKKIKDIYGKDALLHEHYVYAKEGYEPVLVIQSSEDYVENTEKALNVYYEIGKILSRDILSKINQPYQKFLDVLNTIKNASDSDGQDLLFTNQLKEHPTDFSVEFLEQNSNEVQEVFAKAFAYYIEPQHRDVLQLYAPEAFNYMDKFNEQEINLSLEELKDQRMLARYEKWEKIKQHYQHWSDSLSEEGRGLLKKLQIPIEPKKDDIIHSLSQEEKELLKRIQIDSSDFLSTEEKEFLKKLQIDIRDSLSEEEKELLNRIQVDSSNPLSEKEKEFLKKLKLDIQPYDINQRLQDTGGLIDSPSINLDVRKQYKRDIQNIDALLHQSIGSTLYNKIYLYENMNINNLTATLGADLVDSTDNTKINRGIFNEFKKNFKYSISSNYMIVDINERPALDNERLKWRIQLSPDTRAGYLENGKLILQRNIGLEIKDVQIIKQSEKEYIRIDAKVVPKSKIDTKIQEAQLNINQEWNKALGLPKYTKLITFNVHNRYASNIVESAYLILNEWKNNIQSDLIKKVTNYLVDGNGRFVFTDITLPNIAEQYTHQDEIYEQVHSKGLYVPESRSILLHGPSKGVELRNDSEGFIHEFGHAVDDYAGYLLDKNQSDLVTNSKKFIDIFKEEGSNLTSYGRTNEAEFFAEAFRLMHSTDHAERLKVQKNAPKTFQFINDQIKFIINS
MazEF act = activators of E. coli MazEF toxin-antitoxin RNase, primary screen, biochemical, fluorescence, uHTS; activation, % at 20 µM; AID 504720, 2011; FAM/BHQ RNA-DNA oligo cleavage fluorescence, 5 h; hit rate 0.32% among 350,000; Endoribonuclease toxin MazF (Escherichia coli (strain K12)), P0AE70; in the data active means activation above about 50%
BoNT F protease = BoNT/F light chain protease inhibitors, primary screen, biochemical, flow cytometry, MLPCN library. hit rate 0.22% among 360,000. inhibition, % at 10 µM. Botulinum neurotoxin type F light chain protease (Clostridium botulinum). AID 588497, 2011. Multiplex microsphere protease cleavage assay; in the data active means inhibition above about 35%, passing the limit was not always enough; inconclusive means no clear call, values can overlap the other calls; further: plate controls were buffer without enzyme for full effect and enzyme alone for no effect
Bead autofluor = flagged as autofluorescent in microsphere protease counterscreen; compound autofluorescence counterscreen, microsphere flow cytometry; hits give high values; fluorescence intensity (test concentration not listed); hit rate 3.1% among 360,000; in the data active means fluorescence intensity above about 16000; inconclusive means no clear call, values can overlap the other calls
BoNT-A LC inh2 = BoNT/A light chain protease inhibitors, primary screen, biochemical, flow cytometry, MLPCN library. multiplex microsphere protease substrate cleavage. hit rate 0.17% among 360,000. Botulinum neurotoxin type A light chain protease (Clostridium botulinum A str. ATCC 3502). AID 588499, 2011. inhibition, % at 10 µM; further: plate controls were buffer without enzyme for full effect and enzyme alone for no effect
* hit, by the source's call; ? = inconclusive; / = no result shown; + = active, no number. This is a sample that favours compounds with a hit; in the whole collection about 3.7% have one here. Unless noted, no stated cut-off is given here; in the data, active means inhibition above about 30%; inconclusive means no clear call, values can overlap the other calls; inactive means below that.

SMILES	Anthrax LF prot	MazEF act	BoNT F protease	Bead autofluor	BoNT-A LC inh2
O=C(COc1coc(CN2CCN(c3ccccc3)CC2)cc1=O)Nc1ccc(F)cc1	0.7	-16.3	-3.2	4724	2.1
COc1ccccc1NC(=O)Cc1noc(CSc2cccc[n+]2[O-])n1	-0.9	2.9	-1.3	2684	-0.2
Cc1ccc(N2C(=O)NC(=O)/C(=C/c3ccc(OC(=O)c4cccs4)cc3)C2=O)cc1	-4.3	4.7	-5.6	24767*	?
N#Cc1cccc(NC(=O)c2cc(C3CCCCN3C(=O)c3cccs3)on2)c1 (centres undefined)	-7.6	/	-5.5	4047	-0.8
CN(CC(=O)Nc1c(Cl)cccc1Cl)C(=O)c1ccccc1Cc1ccccc1	1.9	4.9	8.1	5536	3.9
O=C(c1cccs1)N1CCN(C(=O)C2CCCO2)CC1 (centres undefined)	2.4	7.0	-0.6	19685*	-0.4
CNS(=O)(=O)c1ccc(OC)c(-c2nnc3c4ccccc4c(C)nn23)c1	2.6	6.1	-2.9	2635	0.0
CC(=O)Nc1cccc(OCC(=O)NS(=O)(=O)c2ccc(C)cc2)c1	-9.7	4.9	-2.9	23647*	-2.0
CC(Oc1ccc(Cl)cc1Cl)c1nc(-c2ccc(NC(=O)c3cccnc3)cc2)no1 (centres undefined)	2.9	-10.4	15.0	2580	0.8
NS(=O)(=O)c1ccc(CCNC(=O)CSc2nc3ccsc3c(=O)n2Cc2ccccn2)cc1	-1.7	1.1	5.4	3617	0.1
Cc1cc(=O)[nH]c(SCCOc2ccc(OC(C)C)cc2)n1	4.7	9.6	-13.6	4312	-0.5
CC1=NN(C(=O)c2cccc(Cn3nc(C)c([N+](=O)[O-])c3C)c2)C(O)(C(F)(F)F)C1 (centres undefined)	-0.3	4.2	-6.6	24994*	-3.9
O=C(c1cc(-c2cccs2)on1)N1CCOCC1	-0.5	-0.2	-6.1	21693*	-2.4
COc1ccc(-c2noc(CN(C(=O)c3ccc4c(c3)OCO4)C(C)C)n2)cc1OC	3.5	5.1	10.3	4155	2.2
CN(CCOc1ccc(Cl)cc1)C(=O)c1cccc(S(=O)(=O)N2CCN(c3ccc(F)cc3)CC2)c1	1.1	9.3	-10.0	6864	-1.5
N#Cc1c(N)sc2c1CCN(CCc1ccccc1)C2	0.6	-2.0	-141.1	5685	64.8*
O=C(Cc1nc(=O)c2ccccc2s1)Nc1ccccc1	-11.3	34.2	10.7	16611*	9.7
N#Cc1c(C(F)(F)F)cc(-c2ccccc2)nc1SCCN1CCOCC1	-1.1	-19.2	-2.2	11081	-0.1
COC(=O)c1cc(NC2c3ncccc3C(=O)N2Cc2ccccc2)cc(C(=O)OC)c1 (centres undefined)	2.3	5.5	-1.7	16375*	0.7
O=c1sc2ccccc2n1CCOc1ccccc1	-2.6	0.6	-3.7	23573*	-2.0
CCOC(=O)CC(=O)CSCC(=O)Nc1ccc(C)cc1	-0.1	-2.0	-0.4	22826*	1.9
CC(C)On1c(SC(C)C)nc2ccccc2c1=O	-2.6	10.2	-4.0	22943*	-0.8
CS(=O)(=O)c1ccc2nc(NC(=O)CCNC(=O)c3ccc([N+](=O)[O-])cc3)sc2c1	/	3.0	/	/	/
C=CCn1c(O)c(C(CC)=NC2CC2)c(=O)[nH]c1=O	0.3	-0.8	-0.4	16830*	-1.2
COc1cccc(CN2C(=O)CCC2(C)C(=O)NC2CCCCC2)c1 (centres undefined)	-6.7	-10.5	-6.9	4481	0.3
SMILES	Anthrax LF prot	MazEF act	BoNT F protease	Bead autofluor	BoNT-A LC inh2
CS(=O)(=O)c1ccc(NC(=O)C2CC(=O)N(c3ccc4c(c3)OCCO4)C2)cc1 (centres undefined)	?	1.1	-12.3	7074	-2.5
CS(=O)(=O)N(CC(=O)N1CCCC1)c1cc(Cl)c(Cl)cc1Cl	-2.2	-0.5	2.3	22315*	2.6
Cc1cc(Nc2ccccc2)nc(-c2ccccc2O)n1	1.9	3.4	-11.4	4866	-0.7
CSc1ccccc1NC(=O)Nc1cccc(F)c1	0.9	8.4	-2.4	2526	-0.1
CCOC(=O)C1CCN(C(=O)CN(c2ccc3c(c2)OCCO3)S(C)(=O)=O)CC1	-9.6	-1.1	-0.4	22882*	-0.6
CC1=NN(c2ccccc2)C(=O)/C1=C\N1CC(C)OC(C)C1 (centres undefined)	-2.8	-12.7	0.0	16159*	1.2
Cc1ccccc1Cn1ccc(NC(=O)c2cc3nc(-c4ccco4)cc(C(F)(F)F)n3n2)n1	0.0	7.8	-3.0	2854	-0.2
Cc1ccc(N2C(=O)C3ON(c4ccccc4)C(c4ccncc4)C3C2=O)cc1 (centres undefined)	-0.3	-2.8	0.0	20770*	-0.1
O=C(O)CC(C(=O)Nc1ccc(Cl)c(Cl)c1)C1CCCO1 (centres undefined)	-5.5	-2.5	1.6	11218	-0.4
COC(=O)c1ccc(-c2n[nH]c(=O)c3ccccc23)cc1	-0.7	0.4	2.5	19671*	?
CCOC(=O)c1ccc(-c2cc(C)no2)[nH]1	-0.4	5.9	-2.3	2310	-0.1
O=C(CC(C(=O)N1CCc2ccccc21)n1ccnc1)NCC1CCCO1 (centres undefined)	-0.5	7.4	2.4	22602*	3.7
CC(=O)NS(=O)(=O)c1ccc(NC(=O)c2ccc(S(=O)(=O)N3CCCC3)cc2)cc1	-6.8	2.9	-10.8	4201	-1.3
CCCCc1c(-c2ccc(OC)cc2)ncn1CCc1ccccc1OC	-1.5	/	1.8	5716	-0.5
C=CCc1ccccc1OCC(O)CN1CCN(c2ccc(OC)cc2)CC1 (centres undefined)	-5.1	-0.9	-7.3	23665*	?
CCOC(=O)c1c(-c2ccc(C)o2)csc1NC(=O)CN(C)CC(=O)Nc1ccc(C)cc1	-4.5	-17.0	0.6	20236*	1.0
NC(=O)c1cc2ccccc2oc1=NCc1ccccc1	-1.9	4.4	-5.2	2443	-0.2
COc1cccc2cc(C(=O)NC(C)C3CCCO3)c(=O)oc12 (centres undefined)	-3.9	0.5	-3.6	16163*	-0.6
O=C(CSc1ncn[nH]1)Nc1ccc2c(c1)OCCO2	-3.6	-5.4	-2.3	23582*	-1.1
Cc1ccc(S(=O)(=O)N2CCN(C(=O)CSc3n[nH]c(N)n3)CC2)c(C)c1	-1.8	4.2	-0.9	3413	-0.6
CCCc1nc2oc3c(NCCN4CCOCC4)ncnc3c2c2c1CCCC2	-4.7	11.0	-0.4	3833	0.3
Cc1ccc(C2C(=O)N(C3CCC(C)CC3)CC(=O)N2C2CCCC2)cc1 (centres undefined)	0.6	-5.2	-1.6	23411*	-3.5
Cc1ccc(C2C(C(=O)c3ccco3)=C(O)C(=O)N2c2nnc(C)s2)cc1 (centres undefined)	-2.1	22.4	-14.0	4287	-0.2
COc1cc(C2C3=C(COC3=O)Oc3cc4c(cc32)OCO4)cc(OC)c1OC(C)=O (centres undefined)	-4.0	-6.0	4.2	4192	-0.3
C=CC[C@H](CC(=O)NCCO)C(=O)NCCOC(=O)[C@@H](CC=C)Cc1ccc(F)cc1	4.7	0.5	-0.8	3074	0.1
CCCNC(=O)N[C@@H](Cc1ccccc1)C(=O)OC	-3.6	-6.6	-0.3	22925*	?
COCCCNC(=O)Cn1cc(C(C)=O)c2ccccc21	-0.9	-21.2	-5.1	20880*	-2.9
